Measurements: PubChem BioAssay AID1903 (Southern Research Specialized Biocontainment Screening …, 2009)
Out of some 310,000 compounds screened, about 1,200 (0.39%) were called active. The rule behind the calls is not given here. The list is a sample of the results. Potency and affinity values are given separately.

The compounds below were run against Large T antigen (Simian virus 40) (UniProt P03070) (assay: TAg ATPase/helicase activity blockers – biochemical (AID 1903)). Conditions: SV40 large T antigen ATPase/helicase inhibition assay; at 20 µM; hits give high values.
Sequence of Large T antigen (Simian virus 40) (P03070 whole entry, looked up): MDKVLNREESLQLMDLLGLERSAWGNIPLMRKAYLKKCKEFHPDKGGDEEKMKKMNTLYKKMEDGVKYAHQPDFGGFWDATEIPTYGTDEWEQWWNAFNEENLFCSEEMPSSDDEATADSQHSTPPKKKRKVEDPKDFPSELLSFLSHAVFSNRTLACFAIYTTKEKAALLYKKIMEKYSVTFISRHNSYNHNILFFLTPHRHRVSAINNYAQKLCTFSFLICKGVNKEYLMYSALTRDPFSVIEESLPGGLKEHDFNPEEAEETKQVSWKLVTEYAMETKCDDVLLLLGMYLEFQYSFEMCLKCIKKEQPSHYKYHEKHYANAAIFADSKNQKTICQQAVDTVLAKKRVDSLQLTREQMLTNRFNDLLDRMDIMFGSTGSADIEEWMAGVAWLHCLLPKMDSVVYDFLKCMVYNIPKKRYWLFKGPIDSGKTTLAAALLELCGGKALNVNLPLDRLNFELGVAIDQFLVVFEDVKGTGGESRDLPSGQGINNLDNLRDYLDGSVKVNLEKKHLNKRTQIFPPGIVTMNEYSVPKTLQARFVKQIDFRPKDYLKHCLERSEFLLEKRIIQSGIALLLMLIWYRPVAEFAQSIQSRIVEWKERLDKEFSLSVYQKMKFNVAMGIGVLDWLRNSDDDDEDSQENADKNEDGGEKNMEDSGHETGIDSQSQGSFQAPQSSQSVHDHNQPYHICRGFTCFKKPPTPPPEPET

inhibition, inactive:
O=C1CSC(=S)N1c1cccc(Br)c1 9.66%
O=C1c2c([N+](=O)[O-])cc([N+](=O)[O-])cc2S(=O)N1Cc1ccccc1 (centres undefined) 11.3%
O=c1c2c([N+](=O)[O-])cc([N+](=O)[O-])cc2nc2ccccn12 9.53%
CC1CCCC(C)N1C(=O)COC(=O)c1ccc2c(c1)OCO2 (centres undefined) -2.3%
Cc1ccc(S(=O)(=O)N2CCN(C(=O)COC(=O)CCOc3cc(C)ccc3C)CC2)cc1 7.19%
COc1ccccc1OCC(=O)N1CCNC1=O 12%
O=Cc1ccc2c(c1)CCN2Cc1ccccc1 3.42%
O=C1NC(=S)N/C1=C/c1ccc2c(c1)OCO2 11.6%
O=C(O)c1cccc(S(=O)(=O)Nc2ccc3c(c2)OCO3)c1 15.8%
O=C(O)c1cccc(S(=O)(=O)Nc2ccc3[nH]c(=O)[nH]c3c2)c1 -8.06%
CC(=O)c1c(C)oc2ccc(NS(=O)(=O)c3ccc(O)c(C(=O)O)c3)cc12 20.5%
O=C(O)c1cc(NS(=O)(=O)c2ccc3ccccc3c2)ccc1O 25.9%
C=CCN(c1ccccc1)S(=O)(=O)c1cccc(C(=O)NNC(=O)c2ccccc2O)c1 7.21%
CC(C)c1nc(SCC(=O)Nc2ccc3c(c2)OCCO3)c2c(=O)n(C)c(=O)n(C)c2n1 3.08%
Cc1c(NC(=O)/C(C#N)=C/c2ccc(-c3cc(Cl)ccc3Cl)o2)c(=O)n(-c2ccccc2)n1C 0.645%
C/C(=N\Nc1nc(N)cc(Cl)n1)c1ccc(F)cc1 1.42%
CSc1cccc(CNC(=O)C2CCC(=O)N(CCc3ccccn3)C2)c1 (centres undefined) 25.2%
Cc1ccc(-c2ccc(=O)n(CC(=O)NCCN3C(C)CCCC3C)n2)cc1 (centres undefined) 0.56%
COc1ccccc1N(CC(=O)NCc1ccccc1C)S(=O)(=O)c1ccc(C)cc1 2.07%
Cc1ccc2c(c1)/C(=C/c1ccco1)C(=O)N2 -3.2%
O=C1Nc2ccccc2Nc2ncccc21 -0.98%
COc1cc(C(=O)O)c2c(c1C)OC(=O)c1c(C)cc(O)c(C=O)c1O2 5.23%
COc1cc(C)c2c(c1C=O)Oc1c(c(C)c(O)c3c1C(O)OC3=O)OC2=O (centres undefined) 20%
Cc1ccccc1NC(=O)NC1(C(=O)N2CCN(C)CC2)CCCCC1 8.19%
COc1cc(OC)cc(C(=O)N/N=C/c2ccc(OC)c(COc3ccc(F)cc3)c2)c1 -6.49%
Cc1ccc(-c2nnc(Nc3cccc(O)c3)c3ccccc23)cc1S(=O)(=O)NCCO 34.4%
CC(=O)Nc1ccc(Nc2nnc(-c3ccc(C)c(S(=O)(=O)NCCO)c3)c3ccccc23)cc1 10.9%
Cc1cnc(NCCc2ccccc2)s1 7.89%
O=C(CSc1nncc2ccccc12)Nc1cccc(C(=O)O)c1 27.1%
CN(CC(=O)Nc1ccc(F)cc1)C(=O)COc1ccc([N+](=O)[O-])cc1Cl 0.38%
C[C@@H]1O[C@@H](O[C@H]2[C@H](Oc3cc(O)c4c(c3)OC(c3ccc(O)cc3)CC4=O)O[C@H](CO)[C@@H](O)[C@@H]2O)[C@H](O)[C@H](O)[C@H]1O (some centres undefined) 34%
C[C@@H]1O[C@@H](O[C@H]2[C@H](Oc3cc(O)c4c(c3)O[C@H](c3ccc(O)cc3)CC4=O)O[C@H](CO)[C@@H](O)[C@@H]2O)[C@H](O)[C@H](O)[C@H]1O 25.7%
CC(C)Oc1ccc(CN2CCCC(CO)(Cc3ccc(F)cc3)C2)cc1 (centres undefined) 6.25%
Cc1nn(-c2ccccc2)c2sc(C(=O)NCCN3CCOCC3)cc12 16.1%
O=C1NN(c2cccc(Br)c2)C(=O)/C1=C\c1ccccc1 26.7%
O=C1NN(c2cccc(Br)c2)C(=O)/C1=C\c1ccc(N2CCOCC2)cc1 8.36%
O=C(NCc1ccccc1)C1CC(=O)N(c2ccc(OCC(=O)N3CCCC3)cc2)C1 (centres undefined) 5.81%
COc1ccccc1N(CC(=O)NCc1ccco1)S(C)(=O)=O 15.8%
CN(C)c1cc(Nc2ccc(O)cc2)c([N+](=O)[O-])c2nonc12 14.7%
O=C(O)c1ccccc1Nc1cc(Cl)c2nonc2c1[N+](=O)[O-] 33.3%
O=C(O)c1cccc(Nc2ccc3nonc3c2[N+](=O)[O-])c1 10.9%
Cc1c(Nc2cc(Cl)c3nonc3c2[N+](=O)[O-])c(=O)n(-c2ccccc2)n1C 26.5%
O=[N+]([O-])c1c(Nc2ccccn2)cc(Cl)c2nonc12 27.4%
O=[N+]([O-])c1c(Nc2ccccc2O)cc(Cl)c2nonc12 29.4%
O=C(O)c1cccc(Nc2cc(Cl)c3nonc3c2[N+](=O)[O-])c1 20.1%
CN(C)c1cc(Nc2cccc(O)c2)c([N+](=O)[O-])c2nonc12 16.9%
O=C(O)c1cnc(-c2ccccc2)nc1Sc1ccc(Cl)cc1 12.4%
CCOc1ccc(C(c2nnnn2C(C)(C)C)N2CCN(C(=O)c3ccco3)CC2)cc1 (centres undefined) 4.34%
CC(NS(=O)(=O)c1ccc(F)cc1)C(c1cccs1)N1CCOCC1 (centres undefined) -5.54%
COC(=O)c1ccccc1NC(=O)CCCCCn1nnc2ccccc2c1=O 26.9%
COc1cccc(CN(C)CC(=O)NCc2ccc(F)cc2)c1OC -3.04%
CC(=O)Oc1ccc(-c2cccc(C(=O)Oc3ccccc3)c2)cc1 -7.54%
CCN(CC)S(=O)(=O)c1ccc(NC(=O)COC(=O)CCc2cc(OC)c(OC)c(OC)c2)cc1 0.42%
O=[N+]([O-])c1ccccc1NCCOc1ccccc1 5.2%
COC(=O)c1ccccc1NC(=O)C/C(C)=N/NC(=O)CC#N 6.52%
CC(C)C[C@H](NC(=O)Nc1cccc(Cl)c1)C(=O)O 10.3%
O=C(CN1CCOCC1)Nc1ccccc1Cl 8.91%
NC(=O)N/N=C/c1ccc(-c2ccc([N+](=O)[O-])cc2)o1 12.1%
O=C(N/N=C/c1ccc(O)cc1O)C1CC1 33.4%
O=C(N/N=C/c1ccc(-c2cccc([N+](=O)[O-])c2)o1)c1ccccc1O 2.92%
NC(N)=N/N=C/c1cc([N+](=O)[O-])ccc1O 9.25%
CCCCn1c(N)c(N(CC(C)C)C(=O)C2CCN(S(=O)(=O)c3ccc(Cl)cc3)CC2)c(=O)[nH]c1=O 11.5%
O=C(NCC1CCCCC1)c1cccnc1 11.1%
O=C(NCCO)C(=O)Nc1cc2c3c(c1)CC(=O)N3CCC2 7.7%
CCCC(=O)Nc1cc2c3c(c1)CC(=O)N3CCC2 8.54%
Nc1ccc(Nc2ccccc2)c(Cl)c1 19.8%
Cc1ccc(Nc2ccc(N)cc2S(=O)(=O)O)cc1 21.6%
Cc1ccc(Nc2ccc(C(=O)O)cc2N)cc1 -4.88%
Cc1cc(C)cc(Nc2ccc(C(=O)O)cc2N)c1 23.9%
CC(=O)c1c(NCCc2ccccc2)cc(C)oc1=O -0.81%
CCC(OC(=O)c1cccs1)C(=O)NCc1ccco1 (centres undefined) 8.42%
Cc1c(Cl)cccc1NC(=O)NC1CCCCC1 2.26%
CCc1cccc2c(C(=O)CSc3nncn3-c3ccccc3OC)c[nH]c12 2.74%
COc1cccc(-n2cc(C(=O)NCCCOC(C)C)c3ccccc3c2=O)c1 11.2%
O=C(/C=C/c1ccc(O)c(O)c1)OCCc1ccccc1 37.9%
O=C(/C=C/c1ccc(O)c(O)c1)OC(Cc1ccc(O)c(O)c1)C(=O)O (centres undefined) 4.28%
CN(CCCNS(=O)(=O)c1cccc2cccnc12)Cc1ccccc1 -0.29%
O=C(Cn1c(=O)n(Cc2ccco2)c(=O)c2c3c(sc21)CCCCC3)Nc1ccccc1 51.6%
O=C(Cn1c(=O)n(Cc2ccco2)c(=O)c2c3c(sc21)CCCCC3)c1ccccc1 49.4%
CN1C(=O)C(CC(=O)NC2CCCCC2)N(C)C1=O (centres undefined) -7.63%
CCOc1ccc(N=Cc2c(O)cc(C)oc2=O)cc1 18.6%
Cc1cccc(N=Cc2c(O)cc(C)oc2=O)c1 7.74%
NC(=O)CN1CCN(S(=O)(=O)c2ccc(Cl)cc2)CC1 4.21%
COc1ccc(C(C2C(=O)CC(C)(C)CC2=O)C2C(=O)CC(C)(C)CC2=O)cc1 25.9%
COc1ccc(C2CC(=O)C=C(O)C2)cc1 (centres undefined) 6.5%
CC(=O)N(Cc1cccc(Br)c1)c1ccc(N2CCOCC2)c(Cl)c1 9.14%
Cn1c(COc2ccc3ccccc3c2)nnc1SCC(N)=O -1.72%
Cc1cccc(N=c2oc3cc(O)ccc3cc2C(N)=O)c1 22.6%
NC(=O)c1cc2ccc(O)cc2oc1=Nc1ccccc1 36.3%
CN(C)/C=N/c1c(C#N)cnn1-c1ccccc1 9.99%
CN(CC(=O)Nc1ccc(Cl)c(C(F)(F)F)c1)C(=O)C1CCC1 17.7%
Cc1ccc(N=Cc2sccc2C)cc1C 3.36%
Cc1ccsc1/C=N/N=C/c1sccc1C -8.78%
Cn1c(N)c(S(=O)(=O)N2CCCC2)c(=O)n(C)c1=O 8.94%
